# In PubChem BioAssay (NCATS):
# Inconclusive results are not listed. Where a call stands in place of a potency, no number is given. A number with no mark means an inactive call. Activity calls are given as the source filed them. Unless noted, calls follow the shape of the dose curve; as a rule, active = well fitted curve in the direction sought with a large enough effect; inconclusive = small, poorly fitted or top-dose-only effect, or another doubt; inactive = no such curve, though single readings can be large; an effect the other way counts as inactive or inconclusive.
# Experiments:
# [1] = target: Calcium and integrin-binding protein 1 (Homo sapiens) (UniProt Q99828); experiment: Primary qHTS for Identification of Calcium Integrin Binding Protein 1 (CIB1) Competitor (AID 1508620);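 also: GST tagged CIB1 binding a fluorescein labelled alphaIIb integrin peptide tracer; top concentration of the series differs between compounds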
# Chain of Calcium and integrin-binding protein 1 (Homo sapiens) (Q99828 whole entry, looked up): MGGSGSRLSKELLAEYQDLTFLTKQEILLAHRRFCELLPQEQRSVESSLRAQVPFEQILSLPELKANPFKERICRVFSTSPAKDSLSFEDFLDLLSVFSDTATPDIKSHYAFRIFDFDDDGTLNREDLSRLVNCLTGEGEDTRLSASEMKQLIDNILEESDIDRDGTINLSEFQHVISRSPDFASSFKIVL
# How it was run: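 Fluorescence polarization competition: CIB1-GST (1 uM final) preincubated with compound 15 min at room temperature, then FITC-labeled alphaIIb peptide (100 nM final) added for another 15 min. Polarization read at Ex 480/Em 540.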
# [2] = Primary qHTS for inhibitors of nuclear receptor binding SET domain protein 2 (NSD2) in an isogenic RCH-ACV NSD2 p.E1099K mutant (9B) (AID 1645876); also: nearly all actives have a fitted effect of over 70% in size
# [3] = Primary qHTS for inhibitors of nuclear receptor binding SET domain protein 2 (NSD2) in an RCH-ACV wild type WT cells (2C) (AID 1645877); also: nearly all actives have a fitted effect of over 70% in size; also: potency is read from the fitted curve at half-maximal effect
# [4] = target: Cytochrome P450 2C9 (Homo sapiens) (UniProt P11712); experiment: Cytochrome P450 family 2 subfamily C member 9 (CYP2C9) small molecule antagonists: luciferase biochemical (cell-free) qHTS assay (AID 1645842; active = well fitted curve in the direction sought with a large enough effect in the repeat runs; an effect the other way counts as inactive or inconclusive; also: nearly all actives have a fitted effect of over 55% in size; also: potency is read from the fitted curve at half-maximal effect)
# Chain of Cytochrome P450 2C9 (Homo sapiens) (P11712 whole entry, looked up): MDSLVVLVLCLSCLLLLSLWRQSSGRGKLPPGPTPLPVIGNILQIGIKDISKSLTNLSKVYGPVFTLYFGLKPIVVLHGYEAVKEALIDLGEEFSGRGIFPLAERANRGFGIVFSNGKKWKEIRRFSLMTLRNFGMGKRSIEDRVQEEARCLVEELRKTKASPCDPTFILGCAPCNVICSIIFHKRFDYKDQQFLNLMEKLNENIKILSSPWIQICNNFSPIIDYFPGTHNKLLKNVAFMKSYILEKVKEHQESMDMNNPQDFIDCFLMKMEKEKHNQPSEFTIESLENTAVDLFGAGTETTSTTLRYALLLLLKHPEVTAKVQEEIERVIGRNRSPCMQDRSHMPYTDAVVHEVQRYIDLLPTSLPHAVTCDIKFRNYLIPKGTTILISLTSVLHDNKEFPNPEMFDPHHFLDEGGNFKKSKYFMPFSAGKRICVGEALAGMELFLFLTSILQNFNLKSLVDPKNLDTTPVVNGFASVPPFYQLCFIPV
# How it was run: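 Luminescence, after 20 min with luciferin detection reagent, reflected CYP2C9 turnover during a 1 h NADPH-driven reaction at 37C. Enzyme-substrate mix contained 0.4% bovine serum albumin and was preincubated with compound 10 min at room temperature.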
# [5] = target: Cytochrome P450 2D6 (Homo sapiens) (UniProt P10635); experiment: Cytochrome P450 family 2 subfamily D member 6 (CYP2D6) small molecule antagonists: luciferase biochemical (cell-free) qHTS assay (AID 1645840; active = well fitted curve in the direction sought with a large enough effect in the repeat runs; an effect the other way counts as inactive or inconclusive; also: nearly all actives have a fitted effect of over 55% in size; also: potency is read from the fitted curve at half-maximal effect)
# Chain of Cytochrome P450 2D6 (Homo sapiens) (P10635 whole entry, looked up): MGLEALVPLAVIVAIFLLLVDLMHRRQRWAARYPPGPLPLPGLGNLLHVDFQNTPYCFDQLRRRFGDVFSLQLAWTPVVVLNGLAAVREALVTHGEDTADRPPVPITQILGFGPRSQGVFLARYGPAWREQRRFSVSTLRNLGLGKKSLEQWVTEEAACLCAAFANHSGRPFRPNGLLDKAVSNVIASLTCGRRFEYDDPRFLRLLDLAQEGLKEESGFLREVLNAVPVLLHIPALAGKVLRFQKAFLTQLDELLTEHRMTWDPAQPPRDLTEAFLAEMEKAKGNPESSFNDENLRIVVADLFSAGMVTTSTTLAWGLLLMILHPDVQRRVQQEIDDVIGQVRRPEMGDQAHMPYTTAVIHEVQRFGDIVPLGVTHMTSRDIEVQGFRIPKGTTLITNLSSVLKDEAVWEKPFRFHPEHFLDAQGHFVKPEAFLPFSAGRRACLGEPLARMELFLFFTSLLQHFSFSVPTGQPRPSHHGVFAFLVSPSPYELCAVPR
# How it was run: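 P450-Glo luminescent screen: recombinant CYP2D6 enzyme–proluciferin substrate mix preincubated with compound 10 min at room temperature, then NADPH regeneration added for 1 h at room temperature. Detection reagent added for 20 min; luciferin light read as relative luminescence units.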
smiles,measurement,setting,value
C=CC(C)(O)CC/C=C(\C)COC1O[C@H](CO)[C@@H](O)[C@H](O)[C@H]1O (some centres not stated),Potency,[1],inactive
same,Potency,[2],inactive
same,Potency,[3],inactive
O=C(O)c1ccncc1Nc1nn(CCN2CCC(F)(F)CC2)c2ccc(F)cc12,Potency,[1],inactive
same,Potency,[2],inactive
same,Potency,[3],inactive
C[C@@H]1O[C@@H](O[C@H]2[C@H](O)[C@@H](O[C@@H]3O[C@H](CO)[C@H](O)[C@H](O)[C@H]3O)[C@H](O[C@H]3CC[C@@]4(C)C(CC[C@]5(C)C4CC=C4[C@@H]6CC(C)(C)CC[C@]6(C(=O)O[C@@H]6O[C@H](CO)[C@@H](O)[C@H](O)[C@H]6O)CC[C@]45C)C3(C)C)O[C@@H]2C(=O)O)[C@H](O)[C@H](O)[C@H]1O (some centres not stated),Potency,[1],inactive
same,"activity change, negative = viability loss",[2],0.405% [at 9.23 µM]
same,outcome,[3],inactive [at 9.23 µM]
C=C[C@H]1[C@H](O[C@@H]2O[C@H](CO)[C@@H](O)[C@H](O)[C@H]2O)OC=C(C(=O)OC)[C@H]1CCO,Potency,[1],inactive
same,Potency,[2],inactive
same,Potency,[3],inactive
CC(=O)OCC(Cc1ccccc1)NC(=O)C(Cc1ccccc1)NC(=O)c1ccccc1 (configuration not stated),Potency,[1],inactive
same,Potency,[2],inactive
same,Potency,[3],inactive
COC(=O)[C@]1(C)CCC[C@@]2(C)C(=O)CC[C@H]3C(=O)C=C(CC[C@@H]21)C3O (some centres not stated),Potency,[1],inactive
same,Potency,[2],inactive
same,Potency,[3],inactive
CC(C)C1NC(=O)C(CC2(O)c3ccccc3N3C(=O)C(Cc4ccccc4)NC32)NC1=O (configuration not stated),Potency,[1],inactive
same,Potency,[2],inactive
same,Potency,[3],inactive
C[C@@H]1O[C@@H](OC2C(O[C@H]3[C@H](O[C@H]4CC[C@@]5(C)C(CC[C@]6(C)C5CC=C5C7CC(C)(C)CC(O)[C@]7(C)CC[C@]56C)C4(C)C)O[C@H](C(=O)O)[C@@H](O)[C@@H]3O)OC(CO)C(O)C2O)[C@H](O)[C@H](O)[C@H]1O (some centres not stated),Potency,[1],inactive
same,"activity change, negative = viability loss",[2],3.07% [at 9.23 µM]
same,outcome,[3],inactive [at 9.23 µM]
CC(NC(=O)c1ccccc1N)C(=O)O (configuration not stated),Potency,[1],inactive
same,Potency,[2],inactive
same,Potency,[3],inactive
C[C@@H]1CC2OC(=O)C3=C2C(CCC3O)[C@@]12C[C@@H](c1ccoc1)OC2=O (some centres not stated),Potency,[1],inactive
same,Potency,[2],inactive
same,Potency,[3],inactive
CCC12CCCN3CCc4c(n(c5ccccc45)C(O)C1)C32 (configuration not stated),Potency,[1],inactive
same,Potency,[2],inactive
same,Potency,[3],inactive
C[C@@]12CC3(S(=O)(=O)O)OC(O1)[C@]1(COC(=O)c4ccccc4)[C@H]3C[C@]21O[C@@H]1O[C@H](CO)[C@@H](O)[C@H](O)[C@H]1O,Potency,[1],inactive
same,Potency,[2],inactive
same,Potency,[3],inactive
C/C(=C\CCC(C)C1CC(O)C2(C)C3CCC4C(C)(C)C(OC5OCC(O)C(O)C5O)CCC45CC35CC(O)C12C)C(=O)O (configuration not stated),Potency,[1],inactive
same,Potency,[2],inactive
same,Potency,[3],inactive
CC(C)(O)[C@@H]1CC[C@]2(CO)[C@@H](O)CC[C@](C)(O)[C@H]2[C@@H]1O[C@@H]1O[C@H](CO)[C@@H](O)[C@H](O)[C@H]1O,Potency,[1],inactive
same,Potency,[2],inactive
same,Potency,[3],inactive
OC[C@@]1(O)CO[C@H](OC[C@H]2O[C@@H](OC(CCCCc3ccc(O)cc3)CCc3ccc(O)cc3)[C@H](O)[C@@H](O)[C@@H]2O)[C@@H]1O (some centres not stated),Potency,[1],inactive
same,Potency,[2],inactive
same,Potency,[3],inactive
C=CC(C)(CC/C=C(\C)C(=O)OC)OC1OC(COC(=O)CC(C)(O)CC(=O)O)C(O)C(O)C1O (configuration not stated),Potency,[1],inactive
same,Potency,[2],inactive
same,Potency,[3],inactive
COc1cc([C@H]2OC[C@](O)(Cc3ccc(O[C@@H]4O[C@H](CO)[C@@H](O)[C@H](O)[C@H]4O)c(OC)c3)[C@@H]2CO)ccc1O,Potency,[1],inactive
same,Potency,[2],inactive
same,Potency,[3],inactive
Nc1ncnc2c1ncn2[C@H]1O[C@@H](C(=O)N2CCN(CC(=O)Nc3cccc4c3CNC4=O)CC2)[C@H](O)[C@@H]1O,Potency,[1],inactive
same,Potency,[2],inactive
same,Potency,[3],inactive
C=C1CC[C@H]2[C@@](C)(CCC(O)[C@@]2(C)CO)[C@@H]1/C=C/C(=C\C(=O)O)C(=O)O (some centres not stated),Potency,[1],inactive
same,Potency,[2],inactive
same,Potency,[3],inactive
COc1ccc(S(=O)(=O)Nc2nc(-c3cccc([N+](=O)[O-])c3)cs2)cc1OC,Potency,[4],4.25 µM (active)
same,Potency,[2],inactive
same,Potency,[3],inactive
C=C(CO)C(=O)O[C@H]1C[C@@]23O[C@@H]2CC/C(=C/[C@H]2OC(=O)C(=C)[C@H]12)CO[C@H]3O,Potency,[1],inactive
same,Potency,[3],8.98 µM (active)
CCCC1=CC2=C(CO1)C(=O)C(C)(O)C(OC(=O)c1c(C)cc(OC)cc1O)C2 (configuration not stated),Potency,[2],inactive
Oc1ccc2c(-c3c(-c4ccccn4)nn4c3CCC4)ccnc2c1,Potency,[5],inactive
same,Potency,[4],inactive
C/C=C/C=C/C1=C2C(=O)C3(C)C4C(C(=O)CC(O)/C=C/C)=C(O1)C1(C)C2C2(C)OC1(O)C4(C)OC23O (configuration not stated),Potency,[1],inactive
same,Potency,[3],7.96 µM (active)
CCCc1[nH]nc2c1C(c1cc(Cl)cc(Cl)c1O)C(C#N)=C(N)O2 (configuration not stated),Potency,[5],2.13 µM (active)
same,Potency,[4],12 µM (active)
C[C@H]1CC[C@@]2(OC1)O[C@H]1CC3C4CC[C@H]5C[C@@H](O[C@@H]6O[C@H](CO)[C@H](O[C@@H]7O[C@H](CO)[C@@H](O)[C@H](O[C@@H]8OC[C@@H](O)[C@H](O)[C@H]8O)[C@H]7O[C@@H]7O[C@H](CO)[C@@H](O)[C@H](O)[C@H]7O)[C@H](O)[C@H]6O)[C@H](O)C[C@]5(C)C4=CC(=O)[C@]3(C)[C@H]1[C@@H]2C (some centres not stated),"activity change, negative = viability loss",[2],-21.3% [at 9.23 µM]
N#Cc1cccc(-c2nc(-c3cccnc3)no2)c1,Potency,[5],2.62 µM (active)
same,Potency,[4],4.65 µM (active)
same,Potency,[2],inactive
same,Potency,[3],inactive
CC1(C(=O)O)CCCC2(C)C3CCC4CC3(CCC12)CC4(O)CO (configuration not stated),Potency,[2],inactive
CCOc1ncc(S(=O)(=O)N2CCN(CC)CC2)cc1-c1nc2c(CC)n(CCOC)nc2c(=O)[nH]1,Potency,[5],inactive
same,Potency,[4],10.7 µM (active)
same,Potency,[2],inactive
same,Potency,[3],inactive
CC1(C)CC[C@]2(C(=O)O)CC[C@]3(C)C(=CCC4[C@@]5(C)C[C@H](O)[C@H](O[C@@H]6O[C@H](CO)[C@@H](O)[C@H](O)[C@H]6O)[C@@](C)(CO)C5[C@H](O)C[C@]43C)[C@@H]2C1 (some centres not stated),Potency,[1],inactive
same,Potency,[3],inactive
C=C(C(=O)OC)[C@]12O[C@@](C)(CC[C@@]3(O)/C(=C\C)C(=O)O[C@]3(C)C[C@@H]1OC(=O)C(CO)CN1CCCC1C(=O)O)CC2=O (some centres not stated),Potency,[1],inactive
same,Potency,[3],6.82 µM (active)
COCC1OC(n2cnc3c(=O)[nH]cnc32)C(O)C1O (configuration not stated),Potency,[1],inactive
same,Potency,[2],inactive
same,Potency,[3],inactive
COC(=O)[C@H](O)[C@H]1C(C)(C)[C@H](OC(C)=O)[C@@]2(O)C(=O)[C@]1(C)C1CC[C@]3(C)C(CC(=O)O[C@H]3c3ccoc3)[C@]13O[C@@H]32 (some centres not stated),Potency,[1],inactive
same,Potency,[2],inactive
same,Potency,[3],inactive
COC1OC(O)C2(CCC3(O2)C(C)CC2OC(=O)C4(C)CCCC3(C)C24)C1O (configuration not stated),Potency,[1],inactive
same,Potency,[2],inactive
same,Potency,[3],inactive
C=C1CC/C=C(/C(=O)O)CCC2C1CC2(C)C (configuration not stated),Potency,[1],inactive
same,Potency,[2],inactive
same,Potency,[3],inactive
C/C=C(\C)C(=O)OCC1OC(OC2OC(CO)C(O)C(O)C2O)C(O)C(O)C1O (configuration not stated),Potency,[1],inactive
same,Potency,[2],inactive
same,Potency,[3],inactive
CC(C)=CC1C[C@](C)(O)[C@@H]2[C@H]3CCC4[C@@]5(C)CC[C@H](O[C@@H]6OC[C@H](O)[C@H](O[C@@H]7O[C@H](CO[C@@H]8O[C@H](CO)[C@@H](O)[C@H](O)[C@H]8O)[C@@H](O)[C@H](O)[C@H]7O)[C@H]6O[C@@H]6O[C@@H](C)[C@H](O)[C@@H](O)[C@H]6O)C(C)(C)[C@@H]5CC[C@@]4(C)[C@@]34CO[C@@]2(C4)O1 (some centres not stated),Potency,[1],inactive
same,"activity change, negative = viability loss",[2],-4.74% [at 9.23 µM]
same,"activity change, negative = cell killing",[3],3.17% [at 9.23 µM]
CC[C@H](NC(=O)c1c(O)c(-c2ccccc2)nc2ccccc12)c1ccccc1,Potency,[4],16.9 µM (active)
same,Potency,[2],inactive
COC(=O)/C=C/c1ccc(O[C@@H]2O[C@H](CO)[C@@H](O)[C@H](O)[C@H]2O)cc1,Potency,[1],inactive
same,Potency,[3],8.01 µM (active)
C=C1CCC2C(C)(C)CC(O)CC2(C)C1CCC(C)CCOC(=O)CCC(=O)O (configuration not stated),Potency,[2],inactive
CC(=O)/C=C/C1(O)C(C)(C)CC(O)CC1(C)O (configuration not stated),Potency,[1],inactive
same,Potency,[2],inactive
same,Potency,[3],inactive
CCC(C)/C=C(C)/C=C/C1=CC2=C(Cl)C(=O)C(C)(OC(C)=O)C(=O)C2=CN1CCCCC(N)C(=O)O (configuration not stated),Potency,[1],inactive
same,Potency,[2],inactive
same,Potency,[3],inactive
O=C(/C=C/c1ccc(O)cc1)OC[C@H]1O[C@@H](O/C(=C\c2ccccc2)C(=O)O)[C@H](O)[C@@H](O)[C@@H]1O,Potency,[1],inactive
same,Potency,[2],inactive
same,Potency,[3],inactive
COc1ccc(OC)c(C2C(C#N)=C(N)Oc3n[nH]c(-c4ccc5ccccc5c4)c32)c1 (configuration not stated),Potency,[5],7.56 µM (active)
same,Potency,[4],10.7 µM (active)
same,Potency,[2],inactive
same,Potency,[3],inactive
C/C=C(\C)C(=O)O[C@H]1C=CC(=O)O[C@H]1/C=C/[C@H](O)[C@@H](C)O,Potency,[1],inactive
same,Potency,[3],23 µM (active)
O=C(N[C@@H]1CC[C@@H](c2cccc(F)c2F)CN(CC(F)(F)F)C1=O)N1CCC(n2c(=O)[nH]c3ncccc32)CC1,Potency,[1],inactive
same,Potency,[3],16.3 µM (active)
C/C=C1/CC2C(=O)Nc3cc(O)c(OC)cc3C(=O)N2C1 (configuration not stated),Potency,[1],inactive
same,Potency,[3],10.1 µM (active)
COc1cc(Nc2ccc([N+](=O)[O-])cc2C(=O)O)cc2ccccc12,Potency,[4],6.74 µM (active)
same,Potency,[2],inactive
same,Potency,[3],inactive
CC[C@@H]1[C@H]2CCCCN3C(=O)C[C@H]([C@@H]4[C@H]1OC(=O)[C@H]4C)[C@@H]23,Potency,[2],inactive
CC1(C)CC[C@]2(C(=O)O)CC[C@]3(C)C(=CCC4[C@@]5(C)CC[C@H](O[C@@H]6O[C@H](C(=O)O)[C@@H](O)[C@H](O)[C@H]6O)C(C)(C)C5CC[C@]43C)C2C1 (some centres not stated),Potency,[1],inactive
same,Potency,[2],inactive
same,Potency,[3],inactive
CCOc1nc2c(N)ncnc2n1CC,Potency,[5],inactive
same,Potency,[4],inactive
same,Potency,[2],inactive
same,Potency,[3],inactive
CC1(O)CCC2C(C3C1CCC3(C)O)C2(C)C (configuration not stated),Potency,[1],inactive
same,Potency,[2],inactive
same,Potency,[3],inactive
CC(C)C[C@H](NC(=O)[C@@H]1O[C@H]1C(=O)O)C(=O)NCCCCN=C(N)N,Potency,[1],inactive
same,Potency,[2],inactive
same,Potency,[3],inactive
